Rows were chosen to be rich in hits. Some 11% of all compounds tested hit in one or more screens of this group.
Pf growth 48h – Primary qHTS for delayed death inhibitors of the malarial parasite plastid, 48 hour incubation | Potency, µM (series often up to 28.7 µM), for inactives: at the highest dose activity change, negative = inhibition, actives largely listed as inhibitors | AID 504832, 2011 | P. falciparum luciferase growth in erythrocytes, 48 h | actives 5.9% (n = 310,000); also: % is scaled to controls: 0 for no effect and ±100 for the full control effect
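A one-generation exposure of luciferase-tagged malaria parasites in RPMI 1640/Albumax erythrocyte culture, 37 C and 5% CO2. Inhibition is inferred from decreased luminescence after adding detection reagent.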
NS1 function inh – qHTS Assay for Inhibitors of Influenza NS1 Protein Function; Potency, µM (titrated, usually from 46.1 µM), inactives show top-dose activity, positive = more growth; actives 0.4% (n = 270,000); calls by dose curve; also: actives are rising curves; nearly all actives have a fitted effect of over 50% in size
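Read-out: OD600 growth recovery of NS1-expressing budding yeast. Cells grown overnight at 30C in -URA glucose medium, washed, resuspended and diluted 1:100 in 2% galactose assay medium, pH 6.0. Same strain lacking NS1 served as positive control.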
AMA1-RON2 inh – qHTS for Inhibitors of AMA1-RON; Towards Development of Antimalarial Drug Lead: Primary Screen; AID 720542, 2013; actives 0.2% (n = 360,000); Potency, µM (highest dose often 58.2 µM), for the others: top-dose activity change, negative = inhibition, most hits filed as inhibitors; Plasmodium falciparum AMA1 (3D7) - RON2 peptide interaction; AlphaScreen AMA1-biotinylated RON2 peptide binding;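 also: 0% = vehicle wells and -100% = peptide control; nearly all actives have a fitted effect of over 45% in size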
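AMA1 (3D7) with his tag at 25 nM final met compounds first, then biotinylated RON2 peptide at 25 nM; detection used donor plus acceptor beads, 10 µg/mL apiece, read by AlphaScreen after 30 min at room temperature.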
Pf growth 96h – Primary qHTS for delayed death inhibitors of the malarial parasite plastid, 96 hour incubation; P. falciparum luciferase reporter growth, 96 h; Potency, µM (highest dose often 28.7 µM), for inactives: at the top dose activity change, negative = inhibition, most hits filed as inhibitors; actives 6.9% (n = 320,000); AID 504834, 2011; also: % is scaled to controls: 0 for no effect and ±100 for the full control effect
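Compounds incubated with erythrocytes infected by luciferase-expressing P. falciparum (2% hematocrit, 0.05% parasitemia final) for 96 hours, 37 C in 5% CO2. Growth inhibition scored as decreased luciferase luminescence.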
Sm TGR inh – qHTS Assay for the Inhibitors of Schistosoma Mansoni Peroxiredoxins; actives 3% (n = 360,000); AID 485364, 2010; purified TGR, DTNB reduction, TNB absorbance 405 nm; Schistosoma mansoni thioredoxin glutathione reductase (TGR), Q962Y6; Potency, µM (highest dose often 114 µM), inactives show top-dose activity change, negative = inhibition, hits mostly inhibitors; also: % is scaled to controls: 0 for no effect and ±100 for the full control effect; nearly all actives have a fitted effect of over 60% in size
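First, TGR (20 nM dispensed) and NADPH were mixed with compound. Second, a 15 min room-temperature incubation followed. Third, further NADPH and then DTNB were added to start the reaction. Finally, TNB absorbance was monitored kinetically.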
* hit, by the source's call; [ ] = dose if it differs, or a comment. Unless noted, calls follow the shape of the dose curve; as a rule, active = well fitted curve in the direction sought with a large enough effect; inconclusive = small, poorly fitted or top-dose-only effect, or another doubt; inactive = no such curve, though single readings can be large; an effect the other way counts as inactive or inconclusive. Potency is read from the fitted curve at half-maximal effect.

Results for COc1ccccc1NC(=O)Cn1nc(Cc2cccnc2)c2ccccc2c1=O ?
Pf growth 48h: -16.7%; NS1 function inh: -5.3%; AMA1-RON2 inh: 12.5%; Pf growth 96h: -20.0%; Sm TGR inh: -0.6%

How did Cc1ccc(NC(=O)c2ccccc2OCC(=O)Nc2ccccc2F)cc1S(=O)(=O)N(C)C do in these assays?
Pf growth 48h: 9.28µM*; AMA1-RON2 inh: 0.0%; Pf growth 96h: 7.38µM*; Sm TGR inh: -0.5%

How did C=CCN(C(=O)CSc1nc2ccsc2c(=O)n1Cc1ccc(C(=O)O)cc1)c1ccccc1 do in these assays?
AMA1-RON2 inh: -6.2%

Results for CC(=O)c1c(COC(=O)c2ccco2)nc2ccccc2[n+]1[O-] ?
Pf growth 48h: 16.6%; NS1 function inh: 1.6%; AMA1-RON2 inh: -4.6%; Sm TGR inh: 39.8µM*

What do the screens show for `Cc1cccc(-c2nnc(SCC#N)n2Cc2ccccc2)c1`?
NS1 function inh: -7.0%; AMA1-RON2 inh: 3.7%; Pf growth 96h: inconclusive; Sm TGR inh: 4.7%

How did CCCN1C(=O)/C(=C/c2ccc(C)o2)NC1=S do in these assays?
Pf growth 48h: -7.1%; Pf growth 96h: inconclusive; Sm TGR inh: 6.31µM*

Results for CCOc1cccc(CN2CCC(N3CCC(C(=O)NCC4CCCO4)CC3)CC2)c1 (centres undefined) ?
Pf growth 48h: -15.1%; NS1 function inh: 3.9%; AMA1-RON2 inh: -4.9%; Pf growth 96h: -24.2%; Sm TGR inh: -33.9%

Results for CC(C)C1C(=O)Nc2ccc(S(=O)(=O)NCCc3ccc(Cl)cc3)cc21 (centres undefined) ?
Sm TGR inh: 12.7%

Results for Cn1nc(-c2ccccc2)nc1-c1ccccc1 ?
Pf growth 48h: 88.8%; AMA1-RON2 inh: 6.7%; Pf growth 96h: 224.9%; Sm TGR inh: -0.6%

What do the screens show for `c1ccc(CCc2ccccc2-c2nc(-c3cccnc3)no2)cc1`?
Pf growth 48h: 13.1µM*; NS1 function inh: -57.4%; AMA1-RON2 inh: 134.3%; Pf growth 96h: inconclusive; Sm TGR inh: 9.2%

Results for CC(=O)OCC1=C(C(=O)O)N2C(=O)C(NC(=O)C(C)Cn3nc(C)c(Cl)c3C)C2SC1 (centres undefined) ?
Pf growth 48h: -20.0%; AMA1-RON2 inh: 24.3%; Pf growth 96h: 35.5%; Sm TGR inh: 28.2µM*

What do the screens show for `Fc1ccccc1COc1ccc(Br)cc1CNCc1cccnc1`?
Pf growth 48h: 13.1µM*; NS1 function inh: 1.2%; AMA1-RON2 inh: 16.5%; Pf growth 96h: inconclusive; Sm TGR inh: 8.5%

How did CCOC(=O)c1c(C)n(-c2ccccc2)c2ccc(OCCN(C)C)cc12 do in these assays?
Pf growth 48h: inconclusive; NS1 function inh: 4.0%; AMA1-RON2 inh: -11.6%; Pf growth 96h: -13.0%; Sm TGR inh: -8.3%

How did Cc1nc2cc(C(F)(F)F)ccc2n1C1CCN(Cc2nnnn2CCc2ccccc2)CC1 do in these assays?
Pf growth 48h: 13.1µM*; NS1 function inh: -40.4%; AMA1-RON2 inh: -2.3%; Pf growth 96h: -0.5%; Sm TGR inh: -16.5%

What do the screens show for `O=S(=O)(Nc1ccc(O)c2ccccc12)c1ccc(Br)cc1`?
Pf growth 48h: 4.65µM*; NS1 function inh: -1.0%; Pf growth 96h: inconclusive; Sm TGR inh: 20µM*

How did COCCCNc1nc2nonc2nc1N1C[C@H]2CC[C@H]1C2 do in these assays?
Pf growth 48h: -17.2%; NS1 function inh: 0.8%; AMA1-RON2 inh: 7.9%; Pf growth 96h: inconclusive; Sm TGR inh: 1.1%

What do the screens show for `Cn1c(=O)c2c(nc(CN3CCN(C(=O)c4ccco4)CC3)n2Cc2ccc(Cl)cc2)n(C)c1=O`?
Pf growth 48h: 7.38µM*; NS1 function inh: -11.2%; AMA1-RON2 inh: -10.9%; Pf growth 96h: 4.4%[5.75 µM]; Sm TGR inh: inconclusive

Results for CNC(=S)NNC(=O)c1cc(C(C)(C)C)nn1Cc1ccc(F)cc1 ?
Pf growth 48h: inconclusive; NS1 function inh: -1.0%; AMA1-RON2 inh: 81.1%; Pf growth 96h: inconclusive; Sm TGR inh: 8.6%

What do the screens show for `O=C(NCc1ccco1)C1CCCN(c2ncnc3c2nc2n3CCCCC2)C1` (centres undefined)?
Pf growth 48h: inconclusive; NS1 function inh: -9.0%; AMA1-RON2 inh: -8.6%; Pf growth 96h: -21.6%; Sm TGR inh: -12.7%

How did O=C(Nc1cccc(Cl)c1)Nc1cccc(C(=O)O)c1 do in these assays?
Pf growth 48h: 289.4%; NS1 function inh: 2.4%; AMA1-RON2 inh: -5.8%; Pf growth 96h: 307.5%; Sm TGR inh: 4.7%

How did O=C(CCCCCn1c(=O)[nH]c2ccccc2c1=O)NCc1ccccc1 do in these assays?
Sm TGR inh: 1.5%

What do the screens show for `Cc1ccc(CCNC(=O)c2c[nH]c3ccc(S(=O)(=O)Nc4ccc(C)cc4C)cc3c2=O)cc1`?
Pf growth 48h: inconclusive; Pf growth 96h: inconclusive; Sm TGR inh: 4.8%

What do the screens show for `COc1cc2c(C#CCCCO)c(-c3ccsc3)oc(=O)c2cc1OC`?
AMA1-RON2 inh: -4.0%

What do the screens show for `CS(=O)(=O)OCC(O)C(O)COS(C)(=O)=O` (centres undefined)?
Pf growth 48h: -11.3%; Pf growth 96h: -16.1%

Results for CCCOc1ccc(-c2nc(N3CCN(CC)CC3)c3ccccc3n2)cc1 ?
Pf growth 48h: 10.4µM*; NS1 function inh: -3.3%; AMA1-RON2 inh: -1.0%; Pf growth 96h: 11.7µM*; Sm TGR inh: 11.7%

Results for CCN(CC)C(=O)C1CCCN(C/C=C/c2ccccc2)C1 (centres undefined) ?
Pf growth 48h: 4.3%; NS1 function inh: -6.7%; AMA1-RON2 inh: -22.7%; Pf growth 96h: inconclusive; Sm TGR inh: 1.4%

How did Cc1cccc(CN2CCC(C(=O)Nc3ccc(Oc4cccnc4)cc3)CC2)c1 do in these assays?
Pf growth 48h: 13.1µM*; NS1 function inh: 1.2%; AMA1-RON2 inh: -2.1%; Pf growth 96h: 13.9%; Sm TGR inh: 0.0%

Results for O=C(CNC(=O)c1cccc(F)c1)N/N=C/c1cc(Br)ccc1OC(=O)/C=C/c1ccco1 ?
Pf growth 48h: 13.1µM*; NS1 function inh: 6.7%; AMA1-RON2 inh: 49.3%; Pf growth 96h: 13.1µM*; Sm TGR inh: inconclusive

What do the screens show for `C/C=C/C=C/C(=O)OC(C)C(=O)Nc1cc([N+](=O)[O-])ccc1OC` (centres undefined)?
Pf growth 48h: 4.5%; AMA1-RON2 inh: -8.5%; Pf growth 96h: 23.2%; Sm TGR inh: 22.4µM*

What do the screens show for `COC(=O)CCC(=O)OC1(C)C(=O)C2=CN(Cc3ccc4c(c3)OCO4)C(c3ccc(OC)cc3)=CC2=C(Br)C1=O` (centres undefined)?
AMA1-RON2 inh: 0.0%

Screening results deposited in PubChem BioAssay by National Center for Advancing Translational Sciences (NCATS).
